# Measured values published in PubChem BioAssay (Tox21).
# Results filed as inconclusive are left out. Entries that show only a call come without a potency. Calls of active or inactive are those of the source. Calls follow the shape of the full dose curve.
# Assay: qHTS assay for small molecule agonists of the p53 signaling pathway (AID 651631); also: nearly all actives have a fitted effect of over 15% in size; also: potency is read from the fitted curve at half-maximal effect
# Conditions: HCT-116 p53RE-bla reporter, beta-lactamase FRET ratio, 16 h; series mostly up to 73.3 µM
# Summary of the method: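 Fluorescence intensity from cleaved LiveBLAzer B/G substrate (2 h, room temperature) served as the signal. Beforehand, HCT-116 reporter cells bearing p53 response elements were treated 16 h at 37 °C with DMSO-dissolved compounds.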
row,Compound,Potency
1,NC1[C@H]2CN(c3nc4c(cc3F)c(=O)c(C(=O)O)cn4-c3ccc(F)cc3F)C[C@@H]12 (stereo not given in full),29.8 µM (active)
2,CC(C)COCC(CN(Cc1ccccc1)c1ccccc1)N1CCCC1 (stereo not given),13.3 µM (active)
3,C=C(C)CCCC(C)CCO (stereo not given),inactive
4,C=CC(=O)[O-].C=CC(=O)[O-].[Zn+2],inactive
5,CCC(OCCCOC)OC(C)=O (stereo not given),inactive
6,O=C1c2ccccc2C(=O)C1(O)O,27.4 µM (active)
7,CCOC(=O)c1ccc(OCCN2C[C@H](O)[C@@H](O)[C@H](O)[C@H]2CO)cc1,inactive
8,CC=C(Cl)Cl,inactive
9,CC(C)C=O,inactive
10,CCCCCCNC(=O)n1cc(F)c(=O)[nH]c1=O,1.5 µM (active)
11,COc1ccccc1N1CCN(CCCCNC(=O)c2ccc(-c3ccc(C(C)=O)cc3)cc2)CC1,inactive
12,CCn1cc(C(=O)O)c(=O)c2cc(F)c(N3CCNCC3)cc21,inactive
13,CCCCCCCCCCC(=O)O,inactive
14,O=C1NC(=O)c2cc([N+](=O)[O-])ccc21,inactive
15,OC(CCN1CCCC1)(c1ccccc1)C1CCCCC1 (stereo not given),inactive
16,O=C(CCc1ccc(O)cc1)c1c(O)cc(O)cc1O,70.1 µM (active)
17,CC(=O)OCC[N+](C)(C)C,inactive
18,CCC=CC#N,inactive
19,O=c1c(O)c(-c2ccc(O)cc2)oc2cc(O)cc(O)c12,inactive

row,Compound,Potency
1,CC/C=C1/OC(=O)c2ccccc21,inactive
2,CC(=O)Nc1ccc(C)cc1C,inactive
3,CN1CCCN=C1COC(=O)C(O)(c1ccccc1)C1CCCCC1 (stereo not given),inactive
4,O=C1c2ccccc2C(=O)c2c(O)c(O)cc(O)c21,inactive
5,CC(CCC(=O)O)C(=O)O (stereo not given),inactive
6,C(=C\c1ccccc1)/c1ccccc1,inactive
7,C=C(C)C(=O)OCCCCCCCCCCCCC,inactive
8,CCC1NC(=O)c2cc(S(N)(=O)=O)c(Cl)cc2N1 (stereo not given),inactive
9,CC(C)C(O)(c1ccc(OC(F)(F)F)cc1)c1cncnc1 (stereo not given),inactive
10,C1C[C@@H]2[C@H]3CC[C@H](C3)[C@@H]2C1,inactive
11,C=C(C)[C@@H]1CCC2=CCC[C@@H](C)[C@]2(C)C1,inactive
12,Clc1cc(Cl)nc(Cl)n1,inactive
13,O[C@@H]1CO[C@H]2[C@@H]1OC[C@@H]2O,inactive
14,COc1cc(C(=O)NCCCCCC(=O)O)cc(OC)c1OC,inactive
15,CC(=O)[C@H]1[C@H](C#N)C[C@H]2[C@@H]3CC=C4C[C@@H](O)CC[C@]4(C)[C@H]3CC[C@@]21C,inactive
16,O=c1[nH]c2ccc(Cl)cc2o1,inactive
17,CCC(=O)OC,inactive
18,C=CC(=O)OCC1CC2CC1C1CCC(COC(=O)C=C)C21 (stereo not given),54.5 µM (active)
19,Cc1cc2c(OCC(CNC(C)(C)C)OC(=O)c3ccccc3)cccc2[nH]1 (stereo not given),inactive

# Assay: qHTS assay for small molecule agonists of the p53 signaling pathway - cell viability (AID 651633); also: nearly all actives have a fitted effect of over 30% in size; also: potency is read from the fitted curve at half-maximal effect
# Conditions: p53RE-bla HCT-116 viability, ATP luminescence, 16 h; series mostly up to 83.3 µM
# Summary of the method: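 p53RE-bla cells, seeded at 4,000 per well and rested 5 h at 37 C/5% CO2, received compounds in DMSO for 16 h at 37 C. CellTiter-Glo was then added, and luminescence was read after 30 min at room temperature to gauge cytotoxicity.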
row,Compound,Potency
1,NC1[C@H]2CN(c3nc4c(cc3F)c(=O)c(C(=O)O)cn4-c3ccc(F)cc3F)C[C@@H]12 (stereo not given in full),inactive
2,C=C(C)CCCC(C)CCO (stereo not given),inactive
3,C=CC(=O)[O-].C=CC(=O)[O-].[Zn+2],inactive
4,CCOC(=O)c1ccc(OCCN2C[C@H](O)[C@@H](O)[C@H](O)[C@H]2CO)cc1,inactive
5,CC=C(Cl)Cl,inactive
6,CC(C)C=O,inactive
7,CCCCCCNC(=O)n1cc(F)c(=O)[nH]c1=O,0.668 µM (active)
8,CCn1cc(C(=O)O)c(=O)c2cc(F)c(N3CCNCC3)cc21,inactive
9,CCCCCCCCCCC(=O)O,inactive
10,O=C1NC(=O)c2cc([N+](=O)[O-])ccc21,inactive
11,OC(CCN1CCCC1)(c1ccccc1)C1CCCCC1 (stereo not given),inactive
12,O=C(CCc1ccc(O)cc1)c1c(O)cc(O)cc1O,inactive
13,CC(=O)OCC[N+](C)(C)C,inactive
14,O=c1c(O)c(-c2ccc(O)cc2)oc2cc(O)cc(O)c12,inactive
15,CC/C=C1/OC(=O)c2ccccc21,inactive
16,CC(=O)Nc1ccc(C)cc1C,inactive
17,CN1CCCN=C1COC(=O)C(O)(c1ccccc1)C1CCCCC1 (stereo not given),inactive
18,O=C1c2ccccc2C(=O)c2c(O)c(O)cc(O)c21,inactive
19,C(=C\c1ccccc1)/c1ccccc1,inactive
20,C=C(C)C(=O)OCCCCCCCCCCCCC,inactive
21,CCC1NC(=O)c2cc(S(N)(=O)=O)c(Cl)cc2N1 (stereo not given),inactive
22,C1C[C@@H]2[C@H]3CC[C@H](C3)[C@@H]2C1,inactive
23,Clc1cc(Cl)nc(Cl)n1,inactive
24,O[C@@H]1CO[C@H]2[C@@H]1OC[C@@H]2O,inactive
25,CC(=O)[C@H]1[C@H](C#N)C[C@H]2[C@@H]3CC=C4C[C@@H](O)CC[C@]4(C)[C@H]3CC[C@@]21C,inactive
26,O=c1[nH]c2ccc(Cl)cc2o1,inactive
27,Cc1cc2c(OCC(CNC(C)(C)C)OC(=O)c3ccccc3)cccc2[nH]1 (stereo not given),inactive

# Assay: qHTS assay for small molecules that induce genotoxicity in human embryonic kidney cells expressing luciferase-tagged ATAD5 - cell viability (AID 651634); also: nearly all actives have a fitted effect of over 25% in size
# Conditions: HEK293T ATAD5-luc cells viability, CellTiter-Fluor, 15.5 h; series mostly up to 83.3 µM
# Summary of the method: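 Fluorescence from CellTiter-Fluor, reporting protease activity within live cells, served as the viability read-out. HEK293T cells carrying luciferase-tagged ATAD5 had been treated with compound for 15.5 hr at 37C.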
row,Compound,Potency
1,C=C(C)CCCC(C)CCO (stereo not given),inactive
2,C=CC(=O)[O-].C=CC(=O)[O-].[Zn+2],inactive
3,CCC(OCCCOC)OC(C)=O (stereo not given),inactive
4,O=C1c2ccccc2C(=O)C1(O)O,inactive
5,CCOC(=O)c1ccc(OCCN2C[C@H](O)[C@@H](O)[C@H](O)[C@H]2CO)cc1,inactive
6,CC=C(Cl)Cl,inactive
7,CCCCCCNC(=O)n1cc(F)c(=O)[nH]c1=O,inactive
8,COc1ccccc1N1CCN(CCCCNC(=O)c2ccc(-c3ccc(C(C)=O)cc3)cc2)CC1,inactive
9,CCn1cc(C(=O)O)c(=O)c2cc(F)c(N3CCNCC3)cc21,inactive
10,CCCCCCCCCCC(=O)O,inactive
11,OC(CCN1CCCC1)(c1ccccc1)C1CCCCC1 (stereo not given),inactive
12,CC(=O)OCC[N+](C)(C)C,inactive
13,CCC=CC#N,inactive
14,O=c1c(O)c(-c2ccc(O)cc2)oc2cc(O)cc(O)c12,inactive
15,CC(=O)Nc1ccc(C)cc1C,inactive
16,CC(CCC(=O)O)C(=O)O (stereo not given),inactive
17,C(=C\c1ccccc1)/c1ccccc1,inactive
18,C=C(C)C(=O)OCCCCCCCCCCCCC,inactive
19,CCC1NC(=O)c2cc(S(N)(=O)=O)c(Cl)cc2N1 (stereo not given),inactive
20,CC(C)C(O)(c1ccc(OC(F)(F)F)cc1)c1cncnc1 (stereo not given),inactive
21,C1C[C@@H]2[C@H]3CC[C@H](C3)[C@@H]2C1,inactive
22,O[C@@H]1CO[C@H]2[C@@H]1OC[C@@H]2O,inactive
23,O=c1[nH]c2ccc(Cl)cc2o1,inactive
24,CCC(=O)OC,inactive
25,Cc1cc2c(OCC(CNC(C)(C)C)OC(=O)c3ccccc3)cccc2[nH]1 (stereo not given),inactive
